Some test systems named below: NCI-H23 lung; NCI-H226 lung; NCI-H322M lung; HOP-62 NSCLC; NCI-H460 lung; HOP-92 NSCLC; NCI-H522 lung; A549/ATCC NSCLC; 786-0 renal; COLO 205 colon; DU-145 prostate; K-562 leukemia; MALME-3M melanoma; MDA-MB-231 breast; SF-268 CNS; SF-295 CNS; SF-539 CNS; UACC-257 melanoma; M14 melanoma.
Holding throughout (experiment): NCI-60 one-dose screen, 48 h (100 = growth as untreated, 0 = no growth, -100 = all killed)
Conditions in all cases: 10 µM unless noted

In PubChem BioAssay (NCI) one finds growth data, which are given here for eight compounds.

Molecules are shown by their SMILES. About 83,000 compounds went through this panel and 20% of them were active in at least one assay; those are over-represented in the sample as a whole.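 48-hour exposure, single concentration, 96-well plates; percent growth endpoint where 0 means no net growth. Active: below 10.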 A number with no mark means an inactive call. Calls of active or inactive are those of the source.

In the case of `Cc1nc2sc(C(=O)Nc3cccc(Br)c3)c(N)c2cc1C(=O)c1ccc(C(F)(F)F)cc1`, the growth in the assay on NCI-H23 lung was 75.1%; in the assay on NCI-H226 lung, 92%; in the assay on NCI-H322M lung it was 65.7%; in the assay with HOP-62 NSCLC, 60.6%; with NCI-H460 lung, 63.7%; in the assay with HOP-92 NSCLC, 80%. Moreover, the growth in the assay with NCI-H522 lung is 84.7%; with A549/ATCC NSCLC it was 74.7%; with 786-0 renal, 86.4%; in the assay with COLO 205 colon, 86.7%; in the assay on DU-145 prostate, 69.3%; with K-562 leukemia, 84.2%. The growth with MALME-3M melanoma is 81%; in the assay with MDA-MB-231 breast, 63.8%; in the assay with SF-268 CNS it was 79.4%; in the assay with SF-295 CNS it was 67.7%; in the assay with SF-539 CNS, 56.5%; in the assay with UACC-257 melanoma it was 95.2%. Moreover, in the assay with M14 melanoma, the growth was 69.2%.

Turning to `COc1cc(NCCCN(CC(C)C)C2CCCC2)c2ncccc2c1`, the growth in the assay on NCI-H23 lung is 62.5%; in the assay on NCI-H226 lung, 58.3%; with NCI-H322M lung, 101%; in the assay with HOP-62 NSCLC it was 82.9%; in the assay with NCI-H460 lung, 54.8%; with HOP-92 NSCLC it was 59.5%. Further, the growth in the assay with NCI-H522 lung is 60%; with A549/ATCC NSCLC it was 79%; in the assay on 786-0 renal it was 58.2%; with COLO 205 colon, 65.1%; in the assay on DU-145 prostate, 83.4%; with K-562 leukemia, 39.2%. The growth was 92.1% in the assay with MALME-3M melanoma; 74.8% with MDA-MB-231 breast; 87.5% in the assay on SF-268 CNS; 87.4% in the assay with SF-295 CNS; 88.8% in the assay on SF-539 CNS; 89.4% in the assay on UACC-257 melanoma. Moreover, the growth with M14 melanoma was 85.7%.

As to `COc1ccc(Cn2nc(-c3ccccc3)c3c2CCc2cnoc2-3)cc1`, the growth is 60.3% in the assay on NCI-H23 lung; 105% with NCI-H226 lung; 101% with NCI-H322M lung; 83.5% in the assay on HOP-62 NSCLC; 80.5% with NCI-H460 lung; 61.1% in the assay with HOP-92 NSCLC. Also, the growth in the assay on NCI-H522 lung was 70.3%; in the assay with A549/ATCC NSCLC it was 69.4%; in the assay on 786-0 renal, 79.4%; with COLO 205 colon it was 88.6%; in the assay with DU-145 prostate, 96.9%; in the assay on K-562 leukemia it was 36.3%. Also, the growth is 109% with MALME-3M melanoma; 55.6% with MDA-MB-231 breast; 81% in the assay on SF-268 CNS; 59.5% in the assay with SF-295 CNS; 85.4% in the assay with SF-539 CNS; 90.9% with UACC-257 melanoma. For the same compound, in the assay on M14 melanoma, the growth is 89.2%.

Turning to `COc1ccc(C(O)c2cc3c(N)c(C(=O)Nc4ccc(Br)cc4)sc3nc2C)cc1` (configuration not stated), the growth in the assay on NCI-H23 lung is 38.1%; in the assay on NCI-H226 lung, 42.4%; with NCI-H322M lung it was 39.4%; with HOP-62 NSCLC, 23%; in the assay with NCI-H460 lung it was 6.2% (active); in the assay with HOP-92 NSCLC it was 44.1%. Moreover, the growth in the assay on NCI-H522 lung was 6.85% (active); with A549/ATCC NSCLC, 24.3%; in the assay with 786-0 renal, 50.3%; in the assay with COLO 205 colon, 11.3%; with DU-145 prostate, -4.27% (active); with K-562 leukemia, 3.49% (active). Besides, the growth with MALME-3M melanoma was 24.8%; with MDA-MB-231 breast it was 54.1%; in the assay with SF-268 CNS, 45.4%; with SF-295 CNS, 21.6%; with SF-539 CNS, 27.2%; in the assay with UACC-257 melanoma it was 32.3%. The growth with M14 melanoma is 3.91% (active).

In the case of `CN1CCN(Cc2ccc(NC(=O)c3cncc(C#Cc4cnccc4C(F)(F)F)c3)cc2C(F)(F)F)CC1`, the growth with NCI-H23 lung was 67.9%; with NCI-H226 lung it was 47.8%; with NCI-H322M lung, 107%; with HOP-62 NSCLC, 80.5%; in the assay with NCI-H460 lung, 71.6%; in the assay with HOP-92 NSCLC it was 55.6%. Further, the growth in the assay on NCI-H522 lung is 79.4%; in the assay with A549/ATCC NSCLC, 94%; in the assay with 786-0 renal, 89.7%; in the assay with COLO 205 colon, 44.4%; in the assay on DU-145 prostate it was 105%; in the assay with K-562 leukemia it was 8.53% (active). The growth in the assay on MALME-3M melanoma was 15.3%; in the assay on MDA-MB-231 breast, 55.6%; in the assay with SF-268 CNS, 92.1%; with SF-295 CNS it was 88.6%; with SF-539 CNS, 28.8%; in the assay on UACC-257 melanoma, 80.4%. The growth in the assay on M14 melanoma was 35.2%.

For `O=C(NCCc1ccccn1)OCc1nc2nc(Cl)nc(N3CCOCC3)c2[nH]1`, the growth with NCI-H23 lung was 37.6%; with NCI-H226 lung, -53.2% (active); in the assay on NCI-H322M lung, 43.9%; in the assay with HOP-62 NSCLC, 27.3%; in the assay on NCI-H460 lung it was 3.35% (active); in the assay on HOP-92 NSCLC it was 22.4%. The growth in the assay on NCI-H522 lung is -34.4% (active); with A549/ATCC NSCLC, 43.5%; in the assay with 786-0 renal, 13.9%; in the assay on COLO 205 colon, 17.2%; in the assay with DU-145 prostate it was 12%; in the assay with K-562 leukemia it was 0.32% (active). Further, the growth in the assay with MALME-3M melanoma was 67.8%; with MDA-MB-231 breast, 28.5%; in the assay with SF-268 CNS, 24.3%; in the assay with SF-295 CNS, 91.4%; with SF-539 CNS, -13.4% (active); in the assay with UACC-257 melanoma, 30.6%. Besides, the growth with M14 melanoma is 4.12% (active).

On to `CC(=O)N1N=C(c2cccc(Nc3ccncc3)c2)CC1c1ccccc1` (configuration not stated), for which the growth was 93.3% with NCI-H23 lung; 95.3% in the assay with NCI-H226 lung; 93.3% with NCI-H322M lung; 92.5% with HOP-62 NSCLC; 95.1% with NCI-H460 lung; 55.9% in the assay on HOP-92 NSCLC. Further, the growth was 91.7% in the assay with NCI-H522 lung; 85.2% in the assay on A549/ATCC NSCLC; 4.92% (active) with 786-0 renal; 81.5% in the assay on COLO 205 colon; 99.5% in the assay on DU-145 prostate; 11.8% in the assay with K-562 leukemia. For the same compound, the growth with MALME-3M melanoma is 76.7%; in the assay with MDA-MB-231 breast, 83.9%; in the assay with SF-268 CNS, 91%; in the assay on SF-295 CNS it was 87.5%; in the assay on SF-539 CNS it was 80.9%; in the assay with UACC-257 melanoma, 92.6%. In the assay on M14 melanoma, the growth was -76.2% (active).

Take `O=S(=O)(NCCNc1nccc(-c2c(-c3ccc(F)c(O)c3)nc3occn23)n1)c1ccccc1`: the growth in the assay on NCI-H23 lung was 55.1%; with NCI-H226 lung, 92.1%; with NCI-H322M lung it was 72.7%; in the assay with HOP-62 NSCLC it was 76.9%; with NCI-H460 lung, 29.7%; with HOP-92 NSCLC it was 43.7%. Also, the growth is 55.2% with NCI-H522 lung; 45.8% in the assay with A549/ATCC NSCLC; 88.5% with 786-0 renal; 40.6% with COLO 205 colon; 57.1% with DU-145 prostate; 33.6% with K-562 leukemia. Moreover, the growth was -0.538% (active) with MALME-3M melanoma; 27.7% in the assay with MDA-MB-231 breast; 57% in the assay with SF-268 CNS; 93.3% in the assay with SF-295 CNS; 96% in the assay on SF-539 CNS; 25% in the assay on UACC-257 melanoma. Moreover, the growth in the assay on M14 melanoma is 18.8%.
